High-throughput results as filed in PubChem.
Sampled rows, rich in hits. Any-hit rate of the full collection: about 1.1%.
OPRM1-OPRD1 ag: OPRM1-OPRD1 heterodimerization agonism; hit rate 0.3% among 340,000; AID 504326; activation, % at 9.3 µM; cells, luminescence; in the data active = activation above about 18%
HTR5A ag: counter-screen for OPRM1-OPRD1 agonists: human HTR5A agonism | P47898 | HTR5A agonist assay, luminescence, cell-based | activation, % at 9.3 µM | hit rate 0.61% among 340,000 | AID 504692; in the data active = activation mostly above about 9.5%, no sharp cut-off; inactive = mostly below about 7.6%
Target sequence (P47898 whole entry, looked up): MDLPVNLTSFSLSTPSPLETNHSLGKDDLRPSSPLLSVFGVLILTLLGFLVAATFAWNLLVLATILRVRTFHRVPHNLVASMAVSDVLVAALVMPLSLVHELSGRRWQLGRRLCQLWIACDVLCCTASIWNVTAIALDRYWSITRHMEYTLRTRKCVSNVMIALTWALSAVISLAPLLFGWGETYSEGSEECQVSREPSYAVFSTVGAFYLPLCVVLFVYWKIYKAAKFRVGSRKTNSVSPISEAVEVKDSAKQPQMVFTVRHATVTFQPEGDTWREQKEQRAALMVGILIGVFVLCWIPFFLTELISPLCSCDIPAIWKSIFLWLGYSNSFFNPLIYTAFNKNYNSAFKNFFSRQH
OPRM1-OPRD1 inv: inverse agonists of human mu-delta opioid receptor heterodimerization. cell-based MOR-DOR heterodimer luminescence, inverse agonism. hit rate 0.21% among 340,000. P35372+P41143. inhibition, % at 9.3 µM; in the data active = inhibition above about 22%, passing the limit was not always enough
HTR5A inv ag: inverse agonist of human HTR5A in OPRM1-OPRD1 counter-screen; AID 504634; inhibition, % at 9.3 µM; hit rate 0.083% among 340,000; HTR5A cell line, luminescence, inverse agonism; in the data active = inhibition mostly above about 23%, no sharp cut-off; inactive = mostly below about 18%
Numbers stand for hits; i = inactive.

SMILES	OPRM1-OPRD1 ag	HTR5A ag	OPRM1-OPRD1 inv	HTR5A inv ag
N/C(=N\OC(=O)c1ccc(Cl)c(Cl)c1)c1ccccn1	i	14	i	i
Cc1ccc2c(c1)N(CC(=O)NC1CCCC1)C(=O)CO2	i	i	i	i
CCCC(C)NNC(=O)c1cc2ccccc2[nH]1 (stereo unspecified)	i	i	i	i
CCCn1c(C)cc(C(=O)COC(=O)c2cc(S(=O)(=O)NCC(C)C)c(Cl)cc2Cl)c1C	i	14	i	i
CCn1c(/C=C/c2c[nH]c3ccccc23)nc2ccccc2c1=O	i	i	i	i
Cc1ccc(N2CCN(CC(O)COC3CCCCC3)CC2)cc1 (stereo unspecified)	i	10	i	i
NC(=O)CN1CCN(c2cccc(Cl)c2)CC1	i	13.6	i	i
Cc1cccc2c1-c1sc(C(=O)Nc3cccnc3)cc1CO2	i	10.8	i	i
CCOC(=O)c1coc(CNC(=O)c2c(C)oc3c2CCCC3)c1	i	i	i	i
COc1ccc2c(C#CCCO)c(-c3ccc(S(C)(=O)=O)cc3)sc2c1	i	13	i	i
O=C(Cn1ncc2c([nH]c3ccccc32)c1=O)N1CCN(c2ccc(F)cc2)CC1	i	i	i	i
C=CCC1CCC/C(=N\NS(=O)(=O)c2ccc(C)cc2)C1 (stereo unspecified)	i	13.4	i	i
Oc1ccc(-c2csc(Nc3ccc4c(c3)OCO4)n2)c(O)c1	i	i	i	i
CC1CCCC(C)N1NC(=O)Cc1ccccc1 (stereo unspecified)	i	9.7	i	i
CCn1c(N2CCN(C(=S)NCC(C)C)CC2)nc2ccccc21	i	i	i	i
COC(=O)c1cc(S(=O)(=O)N2CCC(C)CC2)ccc1F	i	9.7	i	i
COc1ccc(NC(=S)NCCc2c[nH]c3ccccc23)c(OC)c1	i	i	i	i
CC(C)C[C@@H](CN1CCC[C@@H]1CN1C(=O)C(=O)NC[C@@H]1Cc1ccccc1)N1C[C@H](Cc2ccccc2)N(CC2CCCCCC2)C(=O)C1=O	i	10.3	i	i
COC(=O)[C@@H]1Cc2c([nH]c3ccccc23)C(C)(C)N1C(=O)CCl	37	41	i	i
Cc1ccccc1OCCc1c(C)[nH]c(=S)[nH]c1=O	i	12.3	i	i
CCOC(=O)C1(Cc2cccc(OC)c2)CCCN(Cc2c(C)nn(C(C)C)c2C)C1 (stereo unspecified)	i	i	i	i
Cc1ccc(S(=O)(=O)N(C)C)cc1NC(=O)COC(=O)/C=C/c1cnc2ccccc2n1	i	14	i	i
OC(COC(c1ccccc1)c1ccccc1)CN1CCN(c2cccc(Cl)c2)CC1 (stereo unspecified)	i	i	i	i
C[C@H](CO)N1C[C@H](C)[C@@H](CN(C)S(=O)(=O)c2ccc(F)cc2)Oc2ccc(NC(=O)c3ccncc3)cc2C1=O	i	9.5	i	i
CCN1/C(=C/c2ccc3ccccc3[n+]2CC)C=Cc2ccccc21	i	i	i	43
SMILES	OPRM1-OPRD1 ag	HTR5A ag	OPRM1-OPRD1 inv	HTR5A inv ag
CS(=O)(=O)N(CC(=O)N1CCN(Cc2ccccc2)CC1)c1ccccc1Br	i	i	i	i
Cc1ccc(Nc2c(-c3ccccc3O)nc3cnccn23)cc1	i	i	i	i
CCCCN(C(=O)c1cc(OC)c(OC)c(OC)c1)C1=CC2CCC(C1)N2C (stereo unspecified)	i	i	i	i
CCC(CC)c1nnc(NC(=O)CC(C)c2ccccc2)s1 (stereo unspecified)	i	11.5	i	i
CCC1Nc2ncnc(N3CCN(c4ccccn4)CC3)c2N(Cc2ccc(Br)cc2)C1=O (stereo unspecified)	i	i	85.9	80.5
COc1ccc(N2CCN(C(c3cccs3)C(C)NC(=O)c3ccco3)CC2)cc1 (stereo unspecified)	i	i	i	i
O=C(Nc1ccc2oc(=O)ccc2c1)c1ccc(-c2ccccc2[N+](=O)[O-])o1	27	14	i	i
CC(C)CC(C(=O)N1CCOCC1)N1Cc2ccccc2C1=O (stereo unspecified)	i	12	i	i
CCc1sc(C(=O)N2CCN(c3ccc(F)cc3)CC2)cc1C	i	i	i	i
Cc1ccc(S(=O)(=O)c2ccc([N+](=O)[O-])o2)cc1	i	i	i	i
CCCC1CCC(=NNS(=O)(=O)c2ccc(C)c([N+](=O)[O-])c2)CC1 (stereo unspecified)	i	13	i	i
COC(=O)c1cc(-c2ccc(Br)cc2)n[nH]1	i	i	i	i
Cc1cccc(NC(=O)C(=O)NCCc2c[nH]c3ccccc23)c1C	i	14	i	i
O=C(CCC(=O)OCc1cccc([N+](=O)[O-])c1)Nc1ccccc1Cl	i	i	i	i
CCn1c(C)nc2cc(C(=O)NN=C(C)c3ccc(C#N)cc3)ccc21	i	13	i	i
Cc1cc(=O)oc2cc(OC(C(=O)O)c3ccccc3)ccc12 (stereo unspecified)	i	11	i	i
CCOC(=O)C(C)CC(C)C(=O)N1CCOCCN(C(=O)C(C)CC(C)C(=O)OCC)CCOCC1 (stereo unspecified)	i	9.2	i	i
